GDH-TPI inh: inhibits GDH-TPI coupling enzymes, artifact for Mtb FBA screen; inhibition, % at 4.8 µM; 360,000 tested, 1.2% active; GDH-TPI coupled enzyme counterscreen, NADH absorbance; in the data active = inhibition above about 30%;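 also: 0% = DMSO wells and 100% = wells lacking the enzyme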
PfHsp40 yeast: restores yeast growth despite PfHsp40 toxicity; S. cerevisiae expressing PfHsp40, growth rescue, ATP luminescence; growth rescue, % at 12.5 µM; 340,000 tested, 0.68% active; AID 504582; in the data active = growth rescue above about 28%, passing the limit was not always enough;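 also: yeast W303a lacking pdr1 and pdr3 grown in galactose medium; growth measured after three days at 30 °C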
Mtb FBA inh: inhibitors of M. tuberculosis fructose-bisphosphate aldolase | P9WQA3 | purified M. tuberculosis FBA, fluorescence read-out | inhibition, % at 1 µM | 360,000 tested, 2.3% active; in the data active = inhibition above about 27%;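 also: 0% = vehicle and 100% = reference inhibitor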
PrPC TRFRET: inhibitors of human cell surface prion protein PrPC; 370,000 tested, 0.43% active; inhibition, % at 13.8 µM; TR-FRET read-out; P04156; in the data active = inhibition above about 24%; also: 0% = median of the test wells and 100% = reference compound wells
PrP 5UTR inh: suppresses PrP 5' UTR mRNA reporter expression; cell-based PrP 5' UTR mRNA reporter, plate reader; inhibition, % (concentration not given with the values); 340,000 tested, 0.35% active; in the data active = inhibition above about 52%; also: 0 = median of the neutral control wells
BJeLR lethal: BJeLR cell viability loss. BJeLR (HRASV12) viability, CellTiter-Glo ATP luminescence, 48 h. inhibition, % (no concentration beside the values). 300,000 tested, 0.17% active. AID 1554; in the data active = inhibition above about 50%
PrPC TRFRET cf: cell surface PrPC inhibition, TR-FRET confirmation; cell surface PrPC level; inhibition, % at 13.8 µM; 1,500 tested, 65% active; shares compounds with PrPC TRFRET; in the data active = inhibition above about 25%
LD9 cytotox: LD9 cell cytotoxicity, PrPc inhibitor counter-screen; inhibition, % at 13.8 µM; 1,500 tested, 29% active; LD9 cells cytotoxicity, luminescence viability; shares compounds with PrPC TRFRET; AID 743201; in the data active = inhibition above about 9.5%
Starred values were filed as active, the others as inactive. In the library only some 4.5% were active in any assay of this set; here they are far more common.

`C/C(=N/NC(=O)CSc1nnc(-c2ccccc2)n1-c1ccc(Cl)cc1)c1cccc(O)c1` gave PrPC TRFRET 4.6.
CCC(Sc1ccc2nnc(-c3ccc(F)cc3)n2n1)C(=O)O (stereo not given) was read as GDH-TPI inh 7.1, PfHsp40 yeast -1.4, Mtb FBA inh 9.4, PrPC TRFRET 38.0*, PrP 5UTR inh -15.6, BJeLR lethal 10.9, PrPC TRFRET cf 57.7* and LD9 cytotox -7.6.
For Cc1cccc(N2CC(C(=O)Nc3ccc(S(=O)(=O)Nc4nccs4)cc3)CC2=O)c1C (stereo not given) the results were GDH-TPI inh 6.6, PfHsp40 yeast 0.9, Mtb FBA inh -1.1, PrPC TRFRET -0.8, PrP 5UTR inh -13.1 and BJeLR lethal 1.6.
Screening Nc1nc(NCCc2ccccc2)nc(NCc2ccccc2)c1[N+](=O)[O-] returned GDH-TPI inh 19.9, PfHsp40 yeast 1.5, Mtb FBA inh -3.7, PrPC TRFRET 1.1, PrP 5UTR inh -1.3 and BJeLR lethal 12.8.
`COc1ccccc1NC(=O)CSc1ncnc2c1oc1ccccc12` gave GDH-TPI inh -11.4, PfHsp40 yeast -1.2, Mtb FBA inh -2.9, PrPC TRFRET 26.5*, PrP 5UTR inh -15.3, BJeLR lethal 2.5, PrPC TRFRET cf 20.4 and LD9 cytotox 0.5.
CCOC(CCn1ccc(O)c(Cc2ccc(Cl)cc2)c1=O)OCC was read as GDH-TPI inh 11.0, PfHsp40 yeast 1.6, Mtb FBA inh -1.7, PrPC TRFRET 35.0*, PrP 5UTR inh 4.6, BJeLR lethal 1.5, PrPC TRFRET cf 11.2 and LD9 cytotox -1.2.
CC(C)CC(N)c1csc(Nc2ncccn2)n1 (stereo not given) was read as GDH-TPI inh -8.4, Mtb FBA inh 1.9, PrPC TRFRET 41.5*, PrPC TRFRET cf 50.1* and LD9 cytotox -1.3.
Screening CC(C)CNC(=O)OCc1cn(Cc2ccccc2C(F)(F)F)nn1 returned PrPC TRFRET -0.9.
Screening COc1ccc(CN2C(=O)CCCC2(C)c2nnnn2-c2ccc3c(c2)OCCO3)cc1 (stereo not given) returned PrPC TRFRET -2.5.
`Cc1cccc2c(=O)c(-c3ccc4c(c3)OCO4)c(NC(=O)c3ccco3)oc12` gave GDH-TPI inh 5.7, PfHsp40 yeast 0.3, Mtb FBA inh -1.0, PrPC TRFRET 63.5*, PrP 5UTR inh -25.2, BJeLR lethal -0.7, PrPC TRFRET cf 66.5* and LD9 cytotox -6.8.
`Cc1ccc(S(=O)(=O)N2CCOCC2)cc1C(=O)OC(C)C(=O)NC1CCCC1` (stereo not given) gave GDH-TPI inh 2.1, PfHsp40 yeast -0.4, Mtb FBA inh 0.7, PrPC TRFRET -6.7 and PrP 5UTR inh -12.3.
Screening Cc1cc(OC(C)CCN2CCC(C(O)(c3ccccc3)c3ccccc3)CC2)ccc1Br (stereo not given) returned PrPC TRFRET -18.9.
For O=C(COC(=O)/C=C/c1ccc(C(F)(F)F)cc1)NCC1CCCO1 (stereo not given) the results were GDH-TPI inh -12.9, PfHsp40 yeast 0.2, Mtb FBA inh -0.7, PrPC TRFRET -4.1, PrP 5UTR inh -0.1 and BJeLR lethal -3.3.
Screening CCOc1ccccc1-c1n[nH]c(=S)o1 returned GDH-TPI inh -2.1, PfHsp40 yeast -0.9, Mtb FBA inh 11.2, PrPC TRFRET 26.9*, PrP 5UTR inh -19.8, BJeLR lethal -7.2, PrPC TRFRET cf 25.1* and LD9 cytotox -6.7.
`CCOC(=O)c1[nH]c2ccc(OC)cc2c1NC(=O)CCN1CCC(C)CC1` gave PrPC TRFRET -8.2 and BJeLR lethal 2.0.
For C=CC#CC[N+]1(CC#Cc2ccccc2)CCOCC1 the results were GDH-TPI inh 8.6, PfHsp40 yeast -0.7, Mtb FBA inh 1.9, PrPC TRFRET 38.2*, PrP 5UTR inh -2.0, BJeLR lethal -3.8, PrPC TRFRET cf 43.9* and LD9 cytotox -5.9.
CSc1nc2ccc(NC(=O)c3cccs3)cc2s1 was read as GDH-TPI inh 14.5, PfHsp40 yeast 158.0*, Mtb FBA inh 0.5, PrPC TRFRET 25.5*, PrP 5UTR inh -55.2, PrPC TRFRET cf 24.8* and LD9 cytotox -0.3.
CCOC(=O)c1sc2nc(CC(=O)OC)nc(NCc3ccco3)c2c1C was read as GDH-TPI inh 10.6, PfHsp40 yeast -0.8, Mtb FBA inh 19.7, PrPC TRFRET -1.5, PrP 5UTR inh -9.5 and BJeLR lethal -2.0.
For CC1CCCC(C)N1C(=O)CSc1nnc(COc2ccccc2)n1-c1ccccc1 (stereo not given) the results were GDH-TPI inh 7.5, PfHsp40 yeast -1.7, Mtb FBA inh 0.0, PrPC TRFRET 37.1*, PrP 5UTR inh -24.0, BJeLR lethal -2.5, PrPC TRFRET cf 34.3* and LD9 cytotox -3.9.
COC(=O)C(C)Oc1ccc(Cc2ncc(C(F)(F)F)cc2Cl)cc1 (stereo not given) was read as GDH-TPI inh -1.7, PfHsp40 yeast 0.7, Mtb FBA inh 2.6, PrPC TRFRET 62.1*, PrP 5UTR inh -33.5, BJeLR lethal -3.2, PrPC TRFRET cf 0.1 and LD9 cytotox -10.7.
For O=[N+]([O-])c1ccc(N2CCN(CC3CCCCC3)CC2)cc1 the results were GDH-TPI inh 7.7, PfHsp40 yeast -2.4, Mtb FBA inh -0.2, PrPC TRFRET 50.7*, PrP 5UTR inh -19.8, BJeLR lethal -5.6, PrPC TRFRET cf -6.2 and LD9 cytotox 4.8.
`CCOC(=O)COc1ccc(C2CC(C)=NN2c2ccccc2)cc1` (stereo not given) gave GDH-TPI inh 0.9, PfHsp40 yeast -0.2, Mtb FBA inh 12.0, PrPC TRFRET -4.4, PrP 5UTR inh 14.1 and BJeLR lethal -2.9.
For Cc1cc(C)c2cc(C#N)c(N3CCCN(C(=S)NCCCN(C)C)CC3)nc2c1 the results were GDH-TPI inh 7.3, PfHsp40 yeast -1.0, Mtb FBA inh 7.4, PrPC TRFRET 2.5, PrP 5UTR inh -0.4 and BJeLR lethal 23.9.
Cn1c(N2CCC(C(N)=O)CC2)nc2c1c(=O)n(Cc1cccc(Br)c1)c(=O)n2C was read as GDH-TPI inh 3.7, PfHsp40 yeast -0.7, Mtb FBA inh 1.6, PrPC TRFRET 41.6*, PrP 5UTR inh -8.3, BJeLR lethal 0.3, PrPC TRFRET cf 59.0* and LD9 cytotox -4.8.
O=C(/C=C/c1ccccc1)NC(=O)c1ccccc1O was read as GDH-TPI inh 3.9, PfHsp40 yeast 0.1, Mtb FBA inh 1.4, PrPC TRFRET -3.3, PrP 5UTR inh -15.0 and BJeLR lethal 3.3.

Screening data as filed in PubChem.
